# Data as given in PubChem BioAssay (NCATS).
# Where “and” joins values, the source holds several entries; their conditions need not be identical. Equal values may be shown once. Records with an inconclusive call do not appear. Where a call stands in place of a potency, no number is given. Calls of active or inactive are those of the source. Unless noted, calls come from the whole dose curve; as a rule, active = well fitted curve in the direction sought with a large enough effect; inconclusive = small, poorly fitted or top-dose-only effect, or another doubt; inactive = no such curve, though single readings can be large; an effect the other way counts as inactive or inconclusive.
# Tests used:
# [1] = qHTS to identify inhibitors of the type 1 interferon - major histocompatibility complex class I in skeletal muscle: primary screen against the NCATS Mechanism Interrogation Plate v5.0 (MIPE) Libary (AID 1347411); note: nearly all actives have a fitted effect of over 65% in size; note: potency is the fitted concentration of half-maximal effect
# Outline: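 Immortalized human C25cl48 myoblasts with HiBit knocked into endogenous HLA-B*08:01 were stimulated with 4.0 ng/ml IFN-beta and exposed to compounds (11-point 1:3 titration, top 46 uM final) for 24 hrs at 37 C; HiBiT lytic luminescence measured.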
# [2] = molecular target: Calcium and integrin-binding protein 1 (Homo sapiens) (UniProt Q99828); assay: Primary qHTS for Identification of Calcium Integrin Binding Protein 1 (CIB1) Competitor (AID 1508620);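 note: GST tagged CIB1 binding a fluorescein labelled alphaIIb integrin peptide tracer; top concentration of the series differs between compounds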
# Outline: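 Fluorescence polarization competition: GST-tagged CIB1 (1 uM final) preincubated with compound 15 min at room temperature, then FITC-labelled alphaIIb peptide (100 nM final) added. After 15 min at room temperature, polarization read at Ex 480/Em 540.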
# [3] = qHTS to identify inhibitors of the type 1 interferon - major histocompatibility complex class I in skeletal muscle: primary screen against the NCATS Pharmaceutical Collection (AID 1347407);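 note: luminescence of HiBiT knocked into endogenous HLA-B as interferon-induced MHC class I level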
# Outline: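 Compounds […] were added to CRISPR-engineered HLA-B-HiBiT C25cl48 human myoblasts with 4.0 ng/ml IFN-beta. After 24 hrs at 37 C, cells were lysed and HiBiT luminescence measured.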
# [4] = molecular target: Protein phosphatase 1D (Homo sapiens) (UniProt O15297); assay: RapidFire Mass Spectrometry qHTS Assay for Modulators of WT P53-Induced Phosphatase 1 (WIP1) (AID 1347424);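 note: amount of dephosphorylated VEPPL-S-QETFS peptide product formed by WIP1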; note: potency is the fitted concentration of half-maximal effect
# Outline: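 10 nM WIP1 preincubated with compounds 1 hr at room temperature in pH 7.5 Tris buffer with 30 mM MgCl2, 1 mM TCEP; 2 uM VEPPL-pS-QETFS phosphopeptide for 5 min, formic acid quench; dephosphorylated product quantified by RapidFire MS against labelled standard.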
# [5] = molecular target: Protein phosphatase 1D (Homo sapiens) (UniProt O15297); assay: Rhodamine-PBP qHTS Assay for Modulators of WT P53-Induced Phosphatase 1 (WIP1) (AID 1347425)
# Outline: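 Read-out: Rhodamine-PBP fluorescence (ex 525/em 598 nm) for released Pi, read each minute for 11 min after adding 10 uM VEPPL-pS-QETFS; signal taken as f1 minus pre-substrate f0. Enzyme 5 nM WIP1 with 1 hr room-temperature compound preincubation.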
# [6] = Primary qHTS for inhibitors of La Crosse Virus (LACV) - induced cell death in SH-SY5Y cells (AID 1508616);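 note: top concentration of the series differs between compounds; higher means more rescue of cells from virus-induced death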
# Outline: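 Luminescent ATP readout (ATPLite 1step, 5 min room temperature) measured rescue from LACV-induced death after 6 days of infection at 0.01 MOI; normalized to infected DMSO wells and uninfected DMSO wells.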
# [7] = A High-Content qHTS Against Drug Library for the Identification of Small Molecules that Inhibit DYT1 Early Onset Primary Dystonia-Associated Cell Pathology (AID 1645839; calls by dose curve; note: series mostly up to about 46 µM)
# Outline: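 Flp-In T-REx 293 cells with tetracycline-inducible EGFP-delE hTOR1A (WT EGFP-hTOR1A as reference), 800 cells/well; compound added with tetracycline, 48 h at 37 C. Fixed, permeabilized cells imaged; %pathology (punctate TorsinA) primary, cell count counterscreen.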
# [8] = molecular target: Cytochrome P450 2D6 (Homo sapiens) (UniProt P10635); assay: Cytochrome P450 family 2 subfamily D member 6 (CYP2D6) small molecule antagonists: luciferase biochemical (cell-free) qHTS assay (AID 1645840; active = well fitted curve in the direction sought with a large enough effect in the repeat runs; an effect the other way counts as inactive or inconclusive; note: nearly all actives have a fitted effect of over 55% in size; note: potency is the fitted concentration of half-maximal effect)
# Outline: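 P450-Glo luminescent screen: recombinant CYP2D6 enzyme–proluciferin substrate mix preincubated with compound 10 min at room temperature, then NADPH regeneration added for 1 h at room temperature. Detection reagent added for 20 min; luciferin light read as relative luminescence units.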
# [9] = molecular target: Cytochrome P450 2C9 (Homo sapiens) (UniProt P11712); assay: Cytochrome P450 family 2 subfamily C member 9 (CYP2C9) small molecule antagonists: luciferase biochemical (cell-free) qHTS assay (AID 1645842; active = well fitted curve in the direction sought with a large enough effect in the repeat runs; an effect the other way counts as inactive or inconclusive; note: nearly all actives have a fitted effect of over 55% in size; note: potency is the fitted concentration of half-maximal effect)
# Outline: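 Luminescence, after 20 min with luciferin detection reagent, reflected CYP2C9 turnover during a 1 h NADPH-driven reaction at 37C. Enzyme-substrate mix contained 0.4% bovine serum albumin and was preincubated with compound 10 min at room temperature.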
# [10] = Primary qHTS for inhibitors of nuclear receptor binding SET domain protein 2 (NSD2) in an isogenic RCH-ACV NSD2 p.E1099K mutant (9B) (AID 1645876); note: nearly all actives have a fitted effect of over 70% in size; note: potency is the fitted concentration of half-maximal effect
# [11] = Primary qHTS for inhibitors of nuclear receptor binding SET domain protein 2 (NSD2) in an RCH-ACV wild type WT cells (2C) (AID 1645877); note: nearly all actives have a fitted effect of over 70% in size; note: potency is the fitted concentration of half-maximal effect
# [12] = Primary qHTS for small molecule stabilizers of the endoplasmic reticulum resident proteome: Secreted ER Calcium Modulated Protein (SERCaMP) assay (AID 1508630)
# Outline: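 GLuc-SERCaMP-expressing SH-SY5Y cells, pretreated 16 h with compound, are challenged with thapsigargin to empty ER calcium stores; after 4 h, coelenterazine is added directly to the medium and luminescence is imaged.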
# Sequence of Cytochrome P450 2D6 (Homo sapiens) (P10635 whole entry, looked up): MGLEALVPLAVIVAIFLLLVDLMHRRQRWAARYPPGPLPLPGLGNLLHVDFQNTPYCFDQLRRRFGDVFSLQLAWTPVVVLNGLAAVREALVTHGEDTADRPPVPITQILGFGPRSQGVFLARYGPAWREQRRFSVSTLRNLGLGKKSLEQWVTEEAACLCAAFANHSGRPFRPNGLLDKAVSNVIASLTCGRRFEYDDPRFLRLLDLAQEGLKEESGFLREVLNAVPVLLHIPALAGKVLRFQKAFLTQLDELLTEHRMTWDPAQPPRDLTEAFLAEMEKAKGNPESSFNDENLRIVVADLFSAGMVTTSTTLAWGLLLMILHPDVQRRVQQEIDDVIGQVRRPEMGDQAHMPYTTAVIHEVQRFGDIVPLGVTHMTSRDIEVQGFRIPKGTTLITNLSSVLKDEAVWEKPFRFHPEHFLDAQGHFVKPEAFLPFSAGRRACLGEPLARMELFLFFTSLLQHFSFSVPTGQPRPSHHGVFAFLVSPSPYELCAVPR
# Sequence of Calcium and integrin-binding protein 1 (Homo sapiens) (Q99828 whole entry, looked up): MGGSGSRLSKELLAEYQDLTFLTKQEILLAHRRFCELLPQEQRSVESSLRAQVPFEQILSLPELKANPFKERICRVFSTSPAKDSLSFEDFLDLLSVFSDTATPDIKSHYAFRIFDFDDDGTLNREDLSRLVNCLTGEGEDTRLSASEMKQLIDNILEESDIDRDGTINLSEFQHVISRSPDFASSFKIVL
# Sequence of Protein phosphatase 1D (Homo sapiens) (O15297 whole entry, looked up): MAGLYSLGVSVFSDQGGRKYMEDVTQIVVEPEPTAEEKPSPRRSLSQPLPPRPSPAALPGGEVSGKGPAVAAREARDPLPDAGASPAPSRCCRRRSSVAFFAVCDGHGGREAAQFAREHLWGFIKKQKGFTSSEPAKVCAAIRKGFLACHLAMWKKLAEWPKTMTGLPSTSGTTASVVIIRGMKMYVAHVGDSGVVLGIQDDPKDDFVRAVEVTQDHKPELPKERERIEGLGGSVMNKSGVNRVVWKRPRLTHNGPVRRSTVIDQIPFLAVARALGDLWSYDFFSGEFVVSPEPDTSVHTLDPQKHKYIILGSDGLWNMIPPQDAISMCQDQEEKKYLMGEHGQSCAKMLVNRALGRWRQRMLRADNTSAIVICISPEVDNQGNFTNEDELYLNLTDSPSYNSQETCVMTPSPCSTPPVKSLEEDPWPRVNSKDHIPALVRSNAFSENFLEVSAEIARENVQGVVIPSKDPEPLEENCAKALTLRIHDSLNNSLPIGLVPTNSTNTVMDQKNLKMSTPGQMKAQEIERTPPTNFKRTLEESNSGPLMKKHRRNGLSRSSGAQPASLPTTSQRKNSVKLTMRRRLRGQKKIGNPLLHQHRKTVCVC
# Sequence of Cytochrome P450 2C9 (Homo sapiens) (P11712 whole entry, looked up): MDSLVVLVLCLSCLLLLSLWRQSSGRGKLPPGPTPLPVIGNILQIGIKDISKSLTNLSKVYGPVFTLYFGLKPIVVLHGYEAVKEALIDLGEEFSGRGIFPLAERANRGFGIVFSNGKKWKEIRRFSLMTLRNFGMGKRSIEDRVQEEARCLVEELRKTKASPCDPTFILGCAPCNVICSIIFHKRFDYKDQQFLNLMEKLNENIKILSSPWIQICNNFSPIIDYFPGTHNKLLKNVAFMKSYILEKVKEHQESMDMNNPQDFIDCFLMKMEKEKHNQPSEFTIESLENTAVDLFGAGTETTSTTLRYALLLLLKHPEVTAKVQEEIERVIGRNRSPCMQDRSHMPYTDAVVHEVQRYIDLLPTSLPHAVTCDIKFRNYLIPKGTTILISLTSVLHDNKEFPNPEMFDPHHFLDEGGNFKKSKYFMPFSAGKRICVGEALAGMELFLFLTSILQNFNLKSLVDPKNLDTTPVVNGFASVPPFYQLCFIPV
structure (smiles),measurement,setting,value
COc1cc2ncnc(Nc3cccc(Br)c3)c2cc1OC,Potency,[1],10.4 µM (active)
same,Potency,[2],inactive
Cc1cn([C@@H]2O[C@H](CO)[C@@H](O)[C@H]2F)c(=O)[nH]c1=O,outcome,[3],inactive
same,Potency,[4],inactive
same,outcome,[5],inactive
same,outcome,[6],inactive
same,Potency,[2],inactive
same,outcome,[7],inactive
same,Potency,[8],inactive
same,Potency,[9],inactive
same,Potency,[10],inactive
same,Potency,[11],inactive
Cc1ncc(-c2ccnc(Nc3ccc(S(C)(=O)=O)cc3)n2)n1C(C)C,Potency,[1],1.17 µM (active)
same,Potency,[2],inactive
same,outcome,[12],inactive
same,Potency,[8],inactive
same,Potency,[9],3.79 µM (active)
same,Potency,[10],1.45 µM (active) and 742 nM (active)
same,Potency,[11],916 nM (active) and 525 nM (active)
C=CC(=O)Nc1ccc2ncnc(Nc3ccc(OCc4cccc(F)c4)c(Cl)c3)c2c1,Potency,[1],10.4 µM (active)
same,Potency,[2],inactive
same,outcome,[12],inactive
same,Potency,[8],inactive
same,Potency,[9],3.38 µM (active)
same,Potency,[10],7.28 µM (active) and 5.9 µM (active)
same,Potency,[11],8.17 µM (active) and 4.68 µM (active)
CCCCCCCCCCCC(CC1OC(=O)C1CCCCCC)OC(=O)C(CC(C)C)NC=O (stereo not given),Potency,[1],inactive
Oc1cc(-c2nc(-c3ccccc3)[nH]c2-c2ccncc2)ccc1Cl,Potency,[1],16.5 µM (active)
same,Potency,[2],inactive
same,outcome,[12],inactive
same,Potency,[8],756 nM (active)
same,Potency,[9],1.69 µM (active)
same,Potency,[10],11.8 µM (active) and 18.3 µM (active)
same,Potency,[11],13.2 µM (active) and 16.4 µM (active)
Cc1ccc(-n2[nH]c(C)c(N=Nc3cccc(-c4cccc(C(=O)O)c4)c3O)c2=O)cc1C,outcome,[3],inactive
same,Potency,[1],inactive
same,Potency,[4],12.6 µM (active)
same,outcome,[6],inactive
same,Potency,[8],4.9 µM (active) and 7.56 µM (active)
same,Potency,[9],inactive
